Gal4-VP16 FLuc – VP16 counterscreen qHTS for inhibitors of ROR gamma transcriptional activity; 3.5% of 310,000 active; Drosophila S2 Gal4-VP16 UAS-luciferase, luminescence, 20 h; Potency, µM (series often up to 53.6 µM), most hits filed as inhibitors;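 also: Gal4-VP16 expression switched on by copper sulfate through the metallothionein promoter; nearly all actives have a fitted effect of over 50% in size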
DT40 TDP1 CPT – qHTS for Inhibitors of human tyrosyl-DNA phosphodiesterase 1 (TDP1): qHTS in cells in presence of CPT; chicken DT40 Tdp1-/-;hTDP1 cells + 20 nM CPT, ATP luminescence, 48 h; Potency, µM (series often up to 46.2 µM), actives largely listed as inhibitors; 12% of 420,000 active; AID 686979, 2013; also: nearly all actives have a fitted effect of over 55% in size
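Cell growth measured by CellTiter-Glo luminescence after a minimum 48 h, 37 C compound exposure with 20 nM CPT in Tdp1-knockout DT40 cells stably expressing hTDP1, seeded 400/well; qHTS titration format.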
ALOX12 inh – Primary qHTS assay for inhibitors of human arachidonate 12S-lipoxygenase (ALOX12): Round 2 | purified 12hLO, xylenol orange hydroperoxide absorbance | AID 1671190, 2021 | 1.1% of 580,000 active | Potency, µM (series often up to 108 µM), hits mostly inhibitors
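Purified human 12hLO at 150 nM in 25 mM Hepes, 0.01% Triton X-100, pH 7.0, preincubated 15 min at room temperature with compound. Reaction started with 40 uM arachidonic acid, 30 min at room temperature. Hydroperoxide measured by Fe-xylenol orange, 573/405 nm absorbance ratio.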
ELG1 DNA repair – qHTS screen for small molecules that inhibit ELG1-dependent DNA repair in human embryonic kidney (HEK293T) cells expressing luciferase-tagged ELG1; HEK293T ELG1-luciferase reporter, luminescence, 16 h; DNA damage induced by 5-fluorouridine; AID 504467, 2011; 2.3% of 330,000 active; Potency, µM (doses to about 46.1 µM), most hits filed as inhibitors; also: nearly all actives have a fitted effect of over 55% in size
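DMSO vehicle served as the neutral condition. Each well held 2,000 cells given 5-fluorouridine plus compound; after 16 hr at 37 °C/5% CO2, ONE-Glo was added and luciferase measured 30 min later.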
RORg inh – qHTS for inhibitors of ROR gamma transcriptional activity. 5.4% of 310,000 active. Potency, µM (series often up to 53.6 µM), most hits filed as inhibitors. AID 2551, 2010. Nuclear receptor ROR-gamma (Mus musculus), P51450. Drosophila S2 Gal4-RORgamma UAS-luciferase reporter, 20 h; also: nearly all actives have a fitted effect of over 60% in size
Target sequence (P51450 whole entry, looked up, the tested form may be a part): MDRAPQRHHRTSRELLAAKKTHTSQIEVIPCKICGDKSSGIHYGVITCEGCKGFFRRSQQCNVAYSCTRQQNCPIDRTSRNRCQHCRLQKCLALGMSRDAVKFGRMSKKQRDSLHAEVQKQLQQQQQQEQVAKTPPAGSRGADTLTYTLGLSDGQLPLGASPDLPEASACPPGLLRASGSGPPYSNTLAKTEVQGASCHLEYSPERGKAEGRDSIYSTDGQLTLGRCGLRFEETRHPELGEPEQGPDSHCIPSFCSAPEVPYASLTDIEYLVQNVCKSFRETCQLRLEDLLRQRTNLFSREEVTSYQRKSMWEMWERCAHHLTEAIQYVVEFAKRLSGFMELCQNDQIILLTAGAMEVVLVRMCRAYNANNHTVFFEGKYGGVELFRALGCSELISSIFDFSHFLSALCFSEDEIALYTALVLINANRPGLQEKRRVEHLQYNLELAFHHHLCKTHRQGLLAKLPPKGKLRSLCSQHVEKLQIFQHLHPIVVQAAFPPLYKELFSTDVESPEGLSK
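Stable Schneider cell line, Gal4 DNA-binding domain fused to ROR gamma, UAS-luciferase. Cmpd 1 hr RT → CuSO4 700 uM final → 20 hr RT → luciferase reagent 10 min → luminescence.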
DT40 TDP1 no CPT – qHTS for Inhibitors of human tyrosyl-DNA phosphodiesterase 1 (TDP1): qHTS in cells in absence of CPT; DT40 Tdp1-/- hTDP1 cells, no CPT, ATP luminescence, 48 h; Potency, µM (highest dose often 46.2 µM), actives largely listed as inhibitors; 15% of 420,000 active; AID 686978, 2013; also: nearly all actives have a fitted effect of over 55% in size
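Stably hTDP1-transfected Tdp1-null chicken DT40 cells were treated with library compounds minus camptothecin and grown for at least 48 hr at 37 °C, after which cellular ATP was quantified by luminescence.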
A number is an active result; - = inactive; ? = inconclusive; . = no result shown; [ ] = dose if it differs, or a comment. In the library only some 15% were active in any assay of this set; here they are far more common. Calls follow the shape of the dose curve; as a rule, active = well fitted curve in the direction sought with a large enough effect; inconclusive = small, poorly fitted or top-dose-only effect, or another doubt; inactive = no such curve, though single readings can be large; an effect the other way counts as inactive or inconclusive.

SMILES | Gal4-VP16 FLuc | DT40 TDP1 CPT | ALOX12 inh | ELG1 DNA repair | RORg inh | DT40 TDP1 no CPT
COc1ccc(C2C=C3c4cc5c(cc4CCN3C3=C2C(=O)CCC3)OCCCO5)cc1 (stereo not drawn) | . | . | - | . | . | .
CC(C)=CC/C=C1\CCC(C(=O)O)C(C(=O)O)C1 (stereo not drawn) | - | ? | - | - | - | 0.029µM
C#CCn1c(=NC(=O)c2cccs2)sc2cccc(OC)c21 | - | ? | - | - | - | 13µM
Cc1oc(-c2cccs2)nc1CC(=O)Nc1ccccc1C(C)(C)C | . | . | - | . | . | .
COc1ccc(S(=O)(=O)N2CCN(c3ccccc3)CC2)cc1C(=O)N1CCCC1 | - | - | - | - | - | -
COCCOc1ccc2c(n1)CCN(C(=O)Cc1ccccc1)C2 | . | . | - | . | . | .
OC1CCN(Cc2nc(-c3ccc(Cl)cc3)no2)CC1 | . | . | - | . | . | .
Cc1ccc(CS(=O)(=O)c2ncc(Cl)c(C(=O)Nc3ccc(OC(F)F)cc3)n2)cc1 | ? | 3.7µM | - | ? | - | 3.7µM
COc1ccc(-c2c(C(F)(F)F)oc3cc(OC(=O)C(C)C)ccc3c2=O)cc1OC | . | . | - | . | . | .
O=C(Cc1ccc(Cl)cc1)Oc1cccc2cccnc12 | 4µM | 0.29µM | . | - | 1.4µM | 0.82µM
CC(C)Cn1c(-c2ccncc2)nc2c1c(=O)[nH]c(=O)n2CC(C)C | . | . | - | . | . | .
O=c1[nH]c(=O)n(CC2CCCO2)c2nccc(-c3ccc(-c4ccccc4)cc3)c12 (stereo not drawn) | . | . | - | . | . | .
COc1ccc(-n2nc3c(N4CCC(C(=O)NCCc5ccco5)CC4)nnc(C)c3c2C)cc1 | - | ? | - | - | - | ?
CCc1ccc(OC(C)C(=O)Nc2ccccc2C(=O)N2CCOCC2)cc1 (stereo not drawn) | - | - | - | - | - | ?
Fc1ccc2c(c1)nc1n2[C@@H](CNC2CCCCC2)COC1 | . | . | - | . | . | .
CCOC(=O)C(C)(C)N(Cc1ccc(C)cc1)S(=O)(=O)c1ccc(Cl)c([N+](=O)[O-])c1 | ? | 15µM | - | ? | - | 13µM
COc1cc(C=c2c3ccccc3n3c2cc(-c2ccccc2)[n+]3C)cc(OC)c1OC | . | 5.2µM | ? | . | . | 4.6µM
Cc1ccc(C2=Nc3ccccc3N(CC(=O)Nc3cccc(F)c3)C(=O)C2)cc1C | . | ? | - | . | . | 18µM
CCOC(=O)c1c(C)[nH]c(NC(=O)Nc2cccc(C)c2)c1C | . | . | - | . | . | .
Cc1cc(N/N=C/c2ccc3c(c2)OCO3)nc2ccccc12 | - | ? | ? | ? | 13µM | 26µM
COc1ccc(-c2ocnc2C(=O)Nc2cccc(Cl)c2)cc1OC | . | . | - | . | . | .
CCOCCCNC(=O)c1c(-c2ccccc2)noc1C | - | - | - | - | - | -
O=c1[nH]c(N/N=C\c2ccc3c(c2)OCO3)nc2ccccc12 | ? | ? | ? | ? | ? | 23µM
CCOC(=O)c1cc2c(nc1NC(=S)NCc1ccccc1)CCCC2 | 3.5µM | - | - | ? | 6.3µM | -
Cc1ccnc(NC(=O)C2CCN(S(=O)(=O)c3ccc(C)c(C)c3)CC2)c1 | . | - | - | - | . | -
SMILES | Gal4-VP16 FLuc | DT40 TDP1 CPT | ALOX12 inh | ELG1 DNA repair | RORg inh | DT40 TDP1 no CPT
CC1C(=O)N(Cc2cn(CCC3OCCO3)nn2)CCS(=O)(=O)N1Cc1ccc(-c2ccc(Cl)c(Cl)c2)cc1 (stereo not drawn) | . | 15µM | - | . | . | 6.5µM
COc1ccc(OC)c(S(=O)(=O)Nc2ccc(Oc3ccccc3)cc2)c1 | 6.31µM | ? | - | - | ? | ?
CCc1cccc(NC(=S)Nc2ccc(CN3CCOCC3)cc2)c1 | 20µM | - | ? | - | 11µM | -
CCc1ccc2c(c1)/C(=N/OC)C(=O)N2 | - | ? | - | - | - | 21µM
Cc1ccccc1Cn1c(=O)n(CCCCC(=O)NCc2ccc3c(c2)OCO3)c(=O)c2ccccc21 | . | 23.1µM | - | . | . | ?
CCc1ccc(NC(=O)CC2C(=O)N(c3cccc(C)c3)C(=O)N2Cc2cccs2)cc1 (stereo not drawn) | . | 21µM | - | . | . | 21µM
Fc1ccc(COc2ccccc2C(=S)N2CCCC2)cc1 | - | ? | ? | - | ? | ?
COc1ccc(-c2nc3ccccc3c(=O)n2O)cc1 | ? | - | - | - | 13µM | -
CN(C)c1ccc(/C=C/c2nc(-c3ccccc3O)n(-c3ccccc3)n2)cc1 | . | 16.4µM | - | . | . | ?
CC(=O)Nc1nonc1-c1nnc(SCC(=O)Nc2cccc(C)c2C)n1-c1ccccc1 | . | 23µM | - | . | . | 26µM
c1ccc2c(c1)[nH]c1c(N3CCCC3)ncnc12 | ? | 5.8µM | - | ? | - | 5.2µM
O=C(OCc1cn([C@H]2CN(CC3CCCCC3)[C@@H](c3ccccc3)C[C@@H]2O)nn1)c1ccccc1 | . | ? | - | . | . | ?
Cc1ncn[nH]1 | . | . | - | . | . | .

High-throughput results as filed in PubChem BioAssay.
